MCF10A rereplic: induces DNA re-replication in MCF 10a normal breast cells | MCF 10A DNA re-replication, Hoechst nuclear intensity, 48 h | Potency, µM (top dose mostly 46.1 µM), without a hit: at the highest dose activity, positive = re-replication, most hits filed as activators | 350,000 tested, 2.9% active | AID 624296; further: potency means the concentration at half of the fitted maximal effect; % of control where 0% means no effect; nearly all actives have a fitted effect of over 50% in size
TDP1 cell noCPT: qHTS for Inhibitors of human tyrosyl-DNA phosphodiesterase 1 (TDP1): qHTS in cells in absence of CPT; DT40 Tdp1-/- hTDP1 cells, no CPT, ATP luminescence, 48 h; Potency, µM (series often up to 46.2 µM), without a hit: top-dose activity change, negative = growth inhibition, most hits filed as inhibitors; 420,000 tested, 15% active; further: potency means the concentration at half of the fitted maximal effect; on the % scale 0 is the no-effect control and ±100 the full control effect; nearly all actives have a fitted effect of over 55% in size
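Chicken DT40 Tdp1-/- cells stably complemented with human TDP1 were seeded at 400 cells/well with DMSO in place of 20 nM camptothecin. After compound pinning, cells grew at least 48 hr at 37 °C; viability read by CellTiter-Glo luminescence.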
TDP1 cell CPT: DT40-hTDP1 cell growth loss with CPT; chicken DT40 Tdp1-/-;hTDP1 cells + 20 nM CPT, ATP luminescence, 48 h; AID 686979; Potency, µM (highest dose often 46.2 µM), inactives show top-dose activity change, negative = growth inhibition, actives largely listed as inhibitors; 420,000 tested, 12% active; further: potency means the concentration at half of the fitted maximal effect; on the % scale 0 is the no-effect control and ±100 the full control effect; nearly all actives have a fitted effect of over 55% in size
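Cell growth measured by CellTiter-Glo luminescence after a minimum 48 h, 37 C compound exposure with 20 nM CPT in Tdp1-knockout DT40 cells stably expressing hTDP1, seeded 400/well; qHTS titration format.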
IL-1B inflam inh: inflammasome signaling inhibition, IL-1 beta readout | THP-1 LPS/ATP IL-1B secretion, AlphaLISA, 16 h; active compounds read low | activity change, % at 57.5 µM | 360,000 tested, 4.7% active | AID 743279; in the data active means activity change below about -50%; inconclusive means mostly about -30% to -49%; further: on the % scale 0 is the no-effect control and ±100 the full control effect
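Secreted IL-1B measured by AlphaLISA bead assay after 16 h compound exposure of THP-1 cells; compounds (final up to 57.5 uM) added 1 h before LPS (250 ng/mL) and ATP (1.25 mM) stimulation; lower signal means less secretion.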
Chronic BCR inh: blocks chronic active B-cell receptor signaling; ABC-DLBCL IkBa-CBG/CBR reporter, luminescence ratio, 4 h; Potency, µM (titrated, usually from 46.1 µM), for inactives: at the top dose activity change, negative = inhibition, most hits filed as inhibitors; 340,000 tested, 0.05% active; active means well fitted inhibition curve with a large enough effect in the signal ratio, with a control signal flat, not every such curve was filed as active; inconclusive means small, poorly fitted or top-dose-only effect, or effect the other way, or a change in a side signal; the % refers to the signal ratio;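 further: potency means the concentration at half of the fitted maximal effect; plate controls were basal doxycycline-induced cells for no effect and cells given 10 µM MG132 for full effect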
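Doxycycline induced both beetle luciferases in TMD8 lymphoma cells; IKK-driven degradation limits the IkappaBalpha-fused green signal, while red luminescence normalises for cell number and nonspecific effects. Compounds tested up to 46 uM, 4 hrs.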
SW480 rerep: DNA re-replication induction in SW480 cells. AID 624297. SW480 DNA re-replication, Hoechst DNA content imaging, 48 h. Potency, µM (highest dose often 46.1 µM), inactives show top-dose re-replication activation, most hits filed as activators. 340,000 tested, 1.8% active; further: potency means the concentration at half of the fitted maximal effect; % of control where 0% means no effect; nearly all actives have a fitted effect of over 55% in size
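Per well, 250 cells were exposed to pinned compound for 48 hr. Nuclear DNA was visualised with Hoechst (40 min, 37 C) and total object intensity recorded by fluorescence scanning.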
* marks the source's active call; other numbers are inactive results; ? = inconclusive; . = no result given; [ ] = remark or other dose. Most compounds without a hit are left out; they make up all but 19% or so of the library. Unless noted, the call rests on the fitted dose curve; in most records, active means well fitted curve in the direction sought with a large enough effect; inconclusive means small, poorly fitted or top-dose-only effect, or another doubt; inactive means no such curve, though single readings can be large; an effect the other way counts as inactive or inconclusive.

SMILES	MCF10A rereplic	TDP1 cell noCPT	TDP1 cell CPT	IL-1B inflam inh	Chronic BCR inh	SW480 rerep
COc1ccc(-n2nc(C(=O)NCC(=O)NC3CCCCC3)c3ccccc3c2=O)cc1	-4.2%	?	0.9%	-21.7	-0.5%	-5.8%
COc1ccc(C)cc1NC(=O)N1CCCc2ccccc21	12.9%	23.1µM*	?	-8.5	?	13.6%
CSc1ccc(/C=N/Nc2nc(C)cc(C)n2)cc1	2.8%	?	-27.1%	-0.8	19.5%	-4.4%
Fc1ccc(/C=C/c2nccc3ccccc23)cc1	.	14.1µM*	7.08µM*	.	.	.
Cc1nc2ccc(NC(=O)c3nn(CC(C)C)c(=O)c4ccccc34)cc2s1	?	?	?	-85.5*	-16.8%	-3.4%
COc1ccc(-c2ccc(C(=O)NCc3cccs3)c3occc23)c(C)c1	.	?	?	-22.5	.	.
COc1ccc(CN2CCN(C(=O)c3ccc(S(=O)(=O)N4CCCCCC4)cc3)CC2)cc1F	10.6%	20.6µM*	20.6µM*	-20.6	1.4%	0.0%
Cc1c(C(=O)N2CCCC(C)(C(=O)NS(=O)(=O)C3CC3)C2)oc2ccccc12 (configuration not stated)	.	4.11µM*	?	24.5	.	.
NC(=S)c1cc2ccc(O)cc2oc1=O	20.6µM*	-27.6%	-12.1%	19.2	?	10.3µM*
Cc1ccc(NC(=O)/C=C\C(=O)N(c2ccc(C(C)C)cc2)C(C(=O)NCc2ccco2)c2ccc(F)cc2)cc1 (configuration not stated)	.	18.4µM*	14.6µM*	.	-7.4%	.
Cc1ccc2c(c1)C(c1ccccc1)N(C(=O)c1ccccc1)CC(=O)N2 (configuration not stated)	?	?	-22.4%	-5.1	-3.2%	2.2%
Cc1ccccc1CCNC(=O)Cn1ccc2cc(S(=O)(=O)N3CCCC3)ccc21	1.2%	?	18.4µM*	4.8	11.2%	-1.2%
O=c1c2ccccc2nc2n1CCCS2	-0.6%	-5.5%	-11.2%	9.9	-10.0%	-7.0%
CCCCOc1cccc(C(=O)Nc2ccc(NC(=O)c3cccs3)cc2)c1	7.31µM*	?	14.6µM*	27.9	2.1%	6.51µM*
COc1ccc(CCNC(=O)CSc2nnc(CNC(=O)c3cc(OC)c(OC)c(OC)c3)o2)cc1OC	6.3%	29.9%	3.6%	42.6	-10.9%	17.1%
COc1ccc(Nc2nc3ccc(OC)cc3s2)cc1	?	-25.7%	-16.7%	?	-5.5%	-2.3%
O=C(NCc1ccccc1)C(c1cc2ccccc2o1)n1c(=O)c(-c2ccccc2)nc2ccccc21 (configuration not stated)	.	13µM*	14.6µM*	11.9	.	.
COC(=O)c1ccc(CNC(=O)COC(=O)Cc2ccsc2)cc1	-30.8%	-6.2%	-2.9%	-2.5	5.7%	-28.9%
COc1ccc(NC(=O)/C(C#N)=C\c2ccc(-c3cccc(C(=O)O)c3C)o2)cc1	7.1%	4.61µM*	?	-18.0	?	-0.2%
COc1ccc(C)cc1-n1c(-c2ccc(Cl)cc2)cc2c1CC(C)(C)CC2=O	.	14.6µM*	?	.	.	.

Bioassay records deposited in PubChem BioAssay by National Center for Advancing Translational Sciences (NCATS).
